Source: PubChem BioAssay (National Center for Advancing Translational Sciences (NCATS))
Most compounds without a hit are left out; they make up all but 18% or so of the library.
CtBP-E1A blk: inhibitors of CtBP/E1A interaction; AID 651724; activity change, % (no concentration beside the values); AlphaScreen GST-E1A/His-CtBP binding, 1536-well; active compounds read low; actives 0.49% (n = 340,000); in the data active = activity change below about -65%; inconclusive = mostly about -30% to -63%
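In 5 uL wells, 23 nL compound meets equimolar GST-E1A and His-CtBP (5X stock 125 nM each) for 2 h, 37 °C. Beads (5X, 50 ug/mL) then 1 h, 37 °C, dark.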
IL-1B inflam inh: blocks inflammasome-driven IL-1 beta release; THP-1 LPS/ATP IL-1B secretion, AlphaLISA, 16 h; active compounds read low; activity change, % at 57.5 µM; actives 4.7% (n = 360,000); AID 743279; in the data active = activity change below about -50%; inconclusive = mostly about -30% to -49%
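Secreted IL-1B measured by AlphaLISA bead assay after 16 h compound exposure of THP-1 cells; compounds (final up to 57.5 uM) added 1 h before LPS (250 ng/mL) and ATP (1.25 mM) stimulation; lower signal means less secretion.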
TDP1 inh: inhibitors of human tyrosyl-DNA phosphodiesterase TDP1 | Q9NUW8 | recombinant TDP1, AlphaScreen DNA substrate cleavage | Potency, µM (top dose mostly 130 µM), without a hit: top-dose activity change, negative = inhibition, actives largely listed as inhibitors | actives 0.28% (n = 350,000) | AID 485290; note: potency is the fitted concentration of half-maximal effect; nearly all actives have a fitted effect of over 40% in size
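Compounds were preincubated with Tdp1 (1 nM final) for 15 min at room temperature before substrate (15 nM final) started a 5 min reaction; beads (10 ug/ml final) were then added for 10 min before AlphaScreen detection.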
DT40 TDP1 no CPT: qHTS for Inhibitors of human tyrosyl-DNA phosphodiesterase 1 (TDP1): qHTS in cells in absence of CPT | DT40 Tdp1-/- hTDP1 cells, no CPT, ATP luminescence, 48 h | Potency, µM (series often up to 46.2 µM), for inactives: at the highest dose activity change, negative = growth inhibition, usual class: inhibitors | actives 15% (n = 420,000) | AID 686978, 2013; note: potency is the fitted concentration of half-maximal effect; nearly all actives have a fitted effect of over 55% in size
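Stably hTDP1-transfected Tdp1-null chicken DT40 cells were treated with library compounds minus camptothecin and grown for at least 48 hr at 37 °C, after which cellular ATP was quantified by luminescence.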
Six1-Eya2 blk: Six1/Eya2 interaction inhibition | AlphaScreen GST-Six1/His-Eya2 binding, biochemical; active compounds read low | activity change, % (concentration not given with the values) | actives 0.56% (n = 360,000) | AID 651725; in the data active = activity change below about -65%; inconclusive = mostly about -30% to -63%
Target sequence (O00167 whole entry, looked up): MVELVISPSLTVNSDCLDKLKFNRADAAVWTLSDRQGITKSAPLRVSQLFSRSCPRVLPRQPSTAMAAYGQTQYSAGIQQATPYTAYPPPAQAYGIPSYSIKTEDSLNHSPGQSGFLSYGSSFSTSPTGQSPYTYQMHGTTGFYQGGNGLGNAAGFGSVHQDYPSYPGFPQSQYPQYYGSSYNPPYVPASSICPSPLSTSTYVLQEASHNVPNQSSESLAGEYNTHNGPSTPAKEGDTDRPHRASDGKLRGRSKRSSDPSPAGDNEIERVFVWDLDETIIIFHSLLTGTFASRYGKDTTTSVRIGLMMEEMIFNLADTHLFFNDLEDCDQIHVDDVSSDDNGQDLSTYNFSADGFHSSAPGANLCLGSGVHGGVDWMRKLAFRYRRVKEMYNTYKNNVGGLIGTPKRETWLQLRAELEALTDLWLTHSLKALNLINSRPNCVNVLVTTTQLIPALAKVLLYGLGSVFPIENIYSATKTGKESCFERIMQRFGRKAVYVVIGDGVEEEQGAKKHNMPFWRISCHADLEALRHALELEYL
Target sequence (Q15475 whole entry, looked up): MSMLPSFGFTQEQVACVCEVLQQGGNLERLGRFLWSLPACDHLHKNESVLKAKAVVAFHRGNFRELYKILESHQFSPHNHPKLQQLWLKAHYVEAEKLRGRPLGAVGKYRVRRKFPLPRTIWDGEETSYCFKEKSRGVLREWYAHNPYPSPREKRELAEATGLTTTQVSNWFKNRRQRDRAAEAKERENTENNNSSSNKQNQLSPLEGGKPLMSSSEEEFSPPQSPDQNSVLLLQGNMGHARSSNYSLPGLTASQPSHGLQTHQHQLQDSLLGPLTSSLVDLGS
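Six1/Eya2 binding was read as AlphaScreen signal after compounds were pinned into GST-Six1 plus His-tagged Eya2 (5X stock 250/500 nM) in pH 8.0 Tris/NaCl/TCEP buffer, beads added, then incubated 1 h, 37 C, dark.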
DT40 TDP1 CPT: DT40-hTDP1 cell growth loss with CPT; chicken DT40 Tdp1-/-;hTDP1 cells + 20 nM CPT, ATP luminescence, 48 h; Potency, µM (doses to about 46.2 µM), without a hit: top-dose activity change, negative = growth inhibition, actives largely listed as inhibitors; actives 12% (n = 420,000); AID 686979; note: potency is the fitted concentration of half-maximal effect; nearly all actives have a fitted effect of over 55% in size
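Cell growth measured by CellTiter-Glo luminescence after a minimum 48 h, 37 C compound exposure with 20 nM CPT in Tdp1-knockout DT40 cells stably expressing hTDP1, seeded 400/well; qHTS titration format.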
Starred values were filed as active, the others as inactive; [ ] = remark or other dose. Unless noted, calls come from the whole dose curve; as a rule, active = well fitted curve in the direction sought with a large enough effect; inconclusive = small, poorly fitted or top-dose-only effect, or another doubt; inactive = no such curve, though single readings can be large; an effect the other way counts as inactive or inconclusive. % is set by controls: 0 for no effect and ±100 for the full control effect.

Screening Cc1ccc(-c2nnn3c2nc(NCCc2ccccc2)c2ccccc23)cc1 returned TDP1 inh -1%, DT40 TDP1 no CPT -23% and DT40 TDP1 CPT 2%.
`Cc1ccc(-c2cc3c(nn2)-c2ccccc2C3=O)cc1` gave CtBP-E1A blk -19, IL-1B inflam inh 3, TDP1 inh -1%, DT40 TDP1 no CPT 23µM*, Six1-Eya2 blk -14 and DT40 TDP1 CPT 16µM*.
CCc1nc2c(OCCC3CCCCC3)cccn2c1N(C)C(=O)c1cccs1 was read as CtBP-E1A blk -25, IL-1B inflam inh -54*, DT40 TDP1 no CPT 21µM*, Six1-Eya2 blk -16 and DT40 TDP1 CPT 29µM*.
For O=[N+]([O-])c1ccc2n[nH]nc2c1 the results were CtBP-E1A blk 4, IL-1B inflam inh 46, TDP1 inh 2%, DT40 TDP1 no CPT -15%, Six1-Eya2 blk 0 and DT40 TDP1 CPT -4%.
Screening CCCOC(=O)c1ccc(NC(=O)C2CC(=O)N(c3ccc(C)cc3)C2)cc1 (stereo not given) returned TDP1 inh 0%.
For O=S(=O)(c1ccccc1)c1nc(NCc2cccnc2)sc1Cl the results were CtBP-E1A blk -2, IL-1B inflam inh 14, TDP1 inh 4%, DT40 TDP1 no CPT -23%, Six1-Eya2 blk -9 and DT40 TDP1 CPT -4%.
For CCc1ccc2c(c1)-c1ccccc1S(=O)(=O)N2CC(=O)N1CCC(C)CC1 the results were TDP1 inh 3%, DT40 TDP1 no CPT 18µM* and DT40 TDP1 CPT 16µM*.
For CC(C)COC(=O)C1C2C=CC3(CN(C4CCCC4)C(=O)C13)O2 (stereo not given) the results were CtBP-E1A blk 5, IL-1B inflam inh -10, TDP1 inh 0%, DT40 TDP1 no CPT -2%, Six1-Eya2 blk 4 and DT40 TDP1 CPT 24%.
COc1ccc(-c2csc(NC(=O)c3cc(C)oc3C)n2)cc1OC was read as CtBP-E1A blk inconclusive, IL-1B inflam inh -84*, TDP1 inh 10%, DT40 TDP1 no CPT 18µM*, Six1-Eya2 blk -16 and DT40 TDP1 CPT inconclusive.
C#Cc1cccc(Nc2ncnc3cc(OC)c(OC)cc23)c1 was read as TDP1 inh 10%, DT40 TDP1 no CPT 23µM* and DT40 TDP1 CPT inconclusive.
`NS(=O)(=O)c1ccc(NC(=O)CSC2CCCCC2)cc1` gave CtBP-E1A blk 3, IL-1B inflam inh 8, TDP1 inh 1%, DT40 TDP1 no CPT 29µM*, Six1-Eya2 blk -4 and DT40 TDP1 CPT 16µM*.
For O=C(Nc1ccc2c(c1)OCO2)C1CC(c2cccc(Br)c2)=NO1 (stereo not given) the results were CtBP-E1A blk -2, IL-1B inflam inh 40, DT40 TDP1 no CPT -8%, Six1-Eya2 blk -14 and DT40 TDP1 CPT 12%.
For O=C(Nc1cccc(F)c1)c1cnc2sc(N3CCCC3)nn2c1=O the results were TDP1 inh 3%, DT40 TDP1 no CPT 3.3µM* and DT40 TDP1 CPT 2.3µM*.
For CCCCN1C(=O)/C(=C(/C#N)C(=O)N2CCCC2)c2ccccc21 the results were IL-1B inflam inh 9, DT40 TDP1 no CPT 21µM*, Six1-Eya2 blk 5 and DT40 TDP1 CPT 16µM*.
`Cc1cc(Br)ccc1SCC(=O)OC/C(O)=C(\C#N)c1nc2ccccc2[nH]1` gave IL-1B inflam inh 0, DT40 TDP1 no CPT 21µM*, Six1-Eya2 blk 4 and DT40 TDP1 CPT inconclusive.
Screening CC1(C)CC(=O)C=C(c2ccc(-c3cccc4c3sc3ccccc34)cc2)C1=O returned CtBP-E1A blk -20, IL-1B inflam inh -6, DT40 TDP1 no CPT 18µM*, Six1-Eya2 blk -18 and DT40 TDP1 CPT inconclusive.
`Cc1ccc(C(=O)NCC(=O)N2CCN(c3cccc(Cl)c3)CC2)s1` gave CtBP-E1A blk -22, IL-1B inflam inh -10, TDP1 inh -1%, DT40 TDP1 no CPT inconclusive, Six1-Eya2 blk -5 and DT40 TDP1 CPT -23%.
For CCOc1ccc(/C=N/NC(=O)c2cc3c(OC)cc(OC)c(OC)c3[nH]2)cc1 the results were CtBP-E1A blk inconclusive, IL-1B inflam inh -27, DT40 TDP1 no CPT inconclusive, Six1-Eya2 blk inconclusive and DT40 TDP1 CPT inconclusive.
`COc1ccc(CC2(CO)CCN(Cc3nc(C(C)C)cs3)CC2)cc1` gave IL-1B inflam inh 14, TDP1 inh 6%, DT40 TDP1 no CPT inconclusive, Six1-Eya2 blk 13 and DT40 TDP1 CPT 15%.
`CC[C@]12c3[nH]c4ccccc4c3CCN1C(=O)C(CC(=O)NCc1cccc(C(F)(F)F)c1)C[C@@H]2C(=O)N1CCN(C(=O)c2ccco2)CC1` (stereo not given in full) gave CtBP-E1A blk -24, IL-1B inflam inh -52*, TDP1 inh 3%, DT40 TDP1 no CPT inconclusive, Six1-Eya2 blk -6 and DT40 TDP1 CPT 18µM*.
Screening S=C(Nc1ccc(Oc2ccccc2)cc1)NC1CCCCCC1 returned CtBP-E1A blk -17, IL-1B inflam inh -76*, TDP1 inh 1%, DT40 TDP1 no CPT 23µM*, Six1-Eya2 blk -15 and DT40 TDP1 CPT 21µM*.
`Cc1cccc(CNC(=O)c2cnc3sc(N4CCCCCC4)nn3c2=O)c1` gave TDP1 inh 8%, DT40 TDP1 no CPT -9% and DT40 TDP1 CPT -16%.
CCOc1ccccc1CC1C(=O)Nc2ccc(Br)cc21 (stereo not given) was read as TDP1 inh 4%, DT40 TDP1 no CPT inconclusive and DT40 TDP1 CPT inconclusive.
Screening O=c1nc2c(O)cccn2c2c1c(=O)[nH]c1ccccc12 returned CtBP-E1A blk 4, IL-1B inflam inh 0, TDP1 inh -6%, DT40 TDP1 no CPT inconclusive, Six1-Eya2 blk -83* and DT40 TDP1 CPT inconclusive.
